NS1 function inh: inhibitors of influenza NS1 protein function | Potency, µM (series often up to 46.1 µM) | hit rate 0.4% among 270,000; calls by dose curve; note: actives are rising curves; nearly all actives have a fitted effect of over 50% in size
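Compounds were scored for reversing the slow growth caused by influenza A NS1 in S. cerevisiae, measured by optical density at 600 nm. Assay medium contained 2% galactose at pH 6.0; NS1-free yeast of the same strain were the positive control.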
Shiga inhibitor: Shiga toxin inhibition; Vero cells, Shiga toxin protein synthesis inhibition reporter; inhibition, % at 38.7 µM; hit rate 9.2% among 290,000; in the data active = inhibition mostly above about 28%, no sharp cut-off; inactive = mostly below about 43%
AmpC inh detg: AmpC beta-lactamase inhibition with detergent present; P00811; AmpC hydrolysis of nitrocefin, absorbance 480 nm, 0.01% Triton; Potency, µM (doses to about 114 µM), usual class: inhibitors; hit rate 0.041% among 370,000; AID 485294; note: nearly all actives have a fitted effect of over 25% in size
Target sequence (P00811 whole entry, looked up): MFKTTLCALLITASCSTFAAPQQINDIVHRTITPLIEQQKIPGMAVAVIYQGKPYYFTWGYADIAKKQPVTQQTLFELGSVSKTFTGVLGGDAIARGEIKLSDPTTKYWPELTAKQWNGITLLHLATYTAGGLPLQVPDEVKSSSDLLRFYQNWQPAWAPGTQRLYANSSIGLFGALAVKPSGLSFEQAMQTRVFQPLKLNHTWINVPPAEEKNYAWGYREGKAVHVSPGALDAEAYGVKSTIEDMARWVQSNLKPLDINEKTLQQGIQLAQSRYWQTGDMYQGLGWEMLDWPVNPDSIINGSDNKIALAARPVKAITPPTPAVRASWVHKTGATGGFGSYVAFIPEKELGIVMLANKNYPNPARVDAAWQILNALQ
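AmpC (5.3 nM in the dispensed reagent) in 20 mM phosphate pH 7.0 with 0.01% (detergent screen) or 0.0001% Triton X-100 was preincubated with compounds for 15 min at room temperature. Nitrocefin was then added from an 800 uM solution, and hydrolysis was followed at 480 nm.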
AmpC no deterg: blocks E. coli AmpC beta-lactamase in detergent-free assay; P00811; AmpC nitrocefin hydrolysis, absorbance 480 nm, 0.0001% Triton; Potency, µM (titrated, usually from 57.1 µM), most hits filed as inhibitors; hit rate 0.52% among 330,000; AID 485341; note: nearly all actives have a fitted effect of over 20% in size
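AmpC (5.3 nM in the dispensed reagent) in 20 mM phosphate pH 7.0 with 0.01% (detergent screen) or 0.0001% Triton X-100 was preincubated with compounds for 15 min at room temperature. Nitrocefin was then added from an 800 uM solution, and hydrolysis was followed at 480 nm.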
CHX counter: affects cycloheximide protein synthesis inhibition readout, counter-screen; cell reporter, cycloheximide protein synthesis inhibition counterscreen; max response, %; hit rate 12% among 300,000; AID 2314; in the data active = max response mostly above about 13%, no sharp cut-off; inactive = mostly below about 14%; note: read at 38.3 µM for the half of the compounds with a filed dose
Each line names hits and unclear results; the compound was inactive in the other large screens. This excerpt belongs to a sample that is enriched for hits. Unless noted, calls come from the whole dose curve; as a rule, active = well fitted curve in the direction sought with a large enough effect; inconclusive = small, poorly fitted or top-dose-only effect, or another doubt; inactive = no such curve, though single readings can be large; an effect the other way counts as inactive or inconclusive.

O=C(CCCc1ccccc1)N1CCN(C2CCCCC2)CC1	CHX counter 29 (no result: Shiga inhibitor)
O=C(Nc1ccc2c(c1)OCCO2)C(=O)NC1CC1	Shiga inhibitor 80, AmpC inh detg inconclusive, CHX counter 29
CC(=O)Cn1ncc(N2CCOCC2)c(Cl)c1=O	none
CCC(=O)Nc1ccc(-c2csc(NNC(C)=O)n2)cc1	AmpC inh detg inconclusive
COc1ccc(CNC(=O)COC(=O)CN2C(=O)NC3(CCCC3)C2=O)cc1	none (no result: NS1 function inh, Shiga inhibitor, CHX counter)
O=C(/C(=C/c1ccc(Cl)cc1)c1nc2ccccc2[nH]1)c1ccccc1	Shiga inhibitor 41, CHX counter 37
CC(O)[C@@]1(O)CC[C@H]2[C@@H]3CC[C@H]4C[C@@H](O)CC[C@]4(C)C3=CC[C@@]21C (stereo partly specified)	none (no result: NS1 function inh, Shiga inhibitor, CHX counter)
COc1ccc(N(CN2C(=O)c3ccccc3C2=O)C(=O)C(C)C)cc1	CHX counter 21
COC1CCCN(C(=O)c2ccc3nc(Cc4cccc(Cl)c4)oc3c2)C1 (stereo unspecified)	Shiga inhibitor 49
O=C(CCCCn1c(=O)c2ccccc2n(Cc2cccc(F)c2)c1=O)NCCc1ccccc1	none (no result: NS1 function inh, Shiga inhibitor, AmpC no deterg, CHX counter)
CC1=C(c2ccc(C)cc2)[N+](=O)C(C)(C)N1[O-]	Shiga inhibitor 78, CHX counter 19
O=C(Nc1nc2ccc(S(=O)(=O)N3CCOCC3)cc2s1)c1cccs1	Shiga inhibitor 38.9, CHX counter 18.3
CC(C)n1c(N2CCN(CC(=O)Nc3ccc4c(c3)OCCO4)CC2)nc2ccccc21	none
Cc1ccc(OCCCC(=O)Nc2nc3ccccc3[nH]2)cc1	AmpC inh detg inconclusive (no result: NS1 function inh)
CCOC(=O)C1(Cc2cccc(Cl)c2)CCCN(C(=O)c2cc(C)n(C)n2)C1 (stereo unspecified)	none
CCN(CC)C(=O)Cn1cc(C(=O)C(=O)N2CCN(c3ccc([N+](=O)[O-])cc3)CC2)c2ccccc21	NS1 function inh inconclusive
CN(c1ccccc1)S(=O)(=O)c1cccc(NC(=O)c2ccc(=O)[nH]n2)c1	AmpC no deterg 2µM (no result: NS1 function inh, Shiga inhibitor, AmpC inh detg, CHX counter)
CC(=O)Nc1ccccc1C(=O)OCc1ccc(C(=O)c2ccccc2)cc1	CHX counter 24
Cc1cccc(C(=O)NCCNC(=O)c2ccccn2)c1	NS1 function inh inconclusive, AmpC inh detg inconclusive
Cc1ccc(C(=O)C2CN3CCC2CC3)cc1 (stereo unspecified)	none
O=C(NCCc1cccc(Cl)c1)c1cccnc1	Shiga inhibitor 142.5, AmpC inh detg inconclusive, CHX counter 57.0
CCN(c1ccc(OC)cc1)S(=O)(=O)c1ccc2c(c1)CC(C)N2C(=O)C1CC1 (stereo unspecified)	CHX counter 22
CCCc1nnc2n1N=C(c1ccc(-c3cc(Cl)ccc3Cl)o1)CS2	Shiga inhibitor active, CHX counter 21
CCOc1ccc(NC(=O)Cn2c(CCC(=O)O)ccc2-c2ccc(Cl)cc2)cc1	none (no result: NS1 function inh, Shiga inhibitor, AmpC no deterg, CHX counter)
Cc1cc(C)n(C(C)CC(=O)Nc2ccc(-c3ccno3)cc2)n1 (stereo unspecified)	none
CCOC(=O)C1(Cc2cccc(Cl)c2)CCCN(C(=O)c2cn[nH]c2)C1 (stereo unspecified)	none
Cc1cccc(CSc2nnc(-c3cnccn3)n2C)c1	Shiga inhibitor 45.2, CHX counter 17.4
O=C(c1cc(COc2c(F)cccc2F)on1)N1C[C@H]2CC[C@H]1C2	Shiga inhibitor 103, CHX counter 76
O=c1onc2cnc3ccccc3n12	none (no result: Shiga inhibitor, AmpC inh detg, AmpC no deterg, CHX counter)
CC(C)n1cc(/C=C2/SC(=O)N(CC(=O)N3CCCC3)C2=O)c2ccccc21	NS1 function inh inconclusive
Cc1ccc(-n2cc3c(=O)n(C)c(=O)n(C)c3c2)cc1C	AmpC inh detg inconclusive, CHX counter 21
Nc1ccc2nc(SCc3ccc([N+](=O)[O-])cc3)sc2c1	CHX counter 28
CCN(C1CCCCC1)S(=O)(=O)CCNC(=O)c1ccccc1	AmpC inh detg inconclusive (no result: NS1 function inh, Shiga inhibitor, CHX counter)
Cc1ccc(N=C/C(C(=O)C(F)(F)F)=C(\O)c2ccco2)cc1Cl	Shiga inhibitor 106.2, CHX counter 59.7
O=C(c1noc2c1CCCC2)N1CCc2c([nH]c3ccccc23)C1c1ccccn1 (stereo unspecified)	CHX counter 8.4
N/C(=N\OC(=O)c1ccc(Cl)cc1)c1ccc(Cl)cc1	Shiga inhibitor 54, CHX counter 21
CC(C)(C)n1ncc2c(=O)n(CC(=O)NC3CCCCC3)cnc21	Shiga inhibitor 84.8, CHX counter 34.7
O=C(Nc1ccon1)Nc1ccc(Cl)cc1Cl	Shiga inhibitor 42, CHX counter 25
CS(=O)(=O)N1CCN(c2ccc([N+](=O)[O-])cc2F)CC1	none (no result: NS1 function inh)
Cc1cccc(N2CSC3=C(C#N)C(c4ccc(C)o4)CC(=O)N3C2)c1 (stereo unspecified)	NS1 function inh 1.8µM, AmpC inh detg inconclusive, CHX counter 11
COc1ccc(CC(=O)N2CCc3ccccc32)cc1	Shiga inhibitor 80, CHX counter 31
Cc1cc2nc(C3CCCN(C(=S)Nc4ccccc4C)C3)[nH]c2cc1C (stereo unspecified)	CHX counter 32.9
Cn1cc(S(=O)(=O)Nc2ccc3c(c2)OCCO3)cn1	Shiga inhibitor 103, CHX counter 44 (no result: NS1 function inh)
COc1ccc(/C=N/NC(=O)c2ccc(NC(=O)c3cccc([N+](=O)[O-])c3)cc2)c(OC)c1	none (no result: NS1 function inh)
CC1=C(C(=O)N2CCCC(N3CCN(c4ccccc4F)CC3)C2)OCCO1 (stereo unspecified)	none
OC[C@@H]1O[C@@H](O)[C@H](O)[C@H](O)[C@@H]1O	none (no result: NS1 function inh, AmpC inh detg, AmpC no deterg)
O=c1c(-c2ccc(Cl)cc2)cnc2n1CCS2	Shiga inhibitor 67.0, AmpC inh detg inconclusive, CHX counter 28.9
CCc1ccc(-c2nc(CS(=O)CC(=O)NCCN3CCCCCC3)c(C)o2)cc1 (stereo unspecified)	CHX counter 27
O=C(CN1CCCCCCC1)N/N=C/c1ccc(F)c(F)c1	none
O=C1CC(c2nc(-c3cccc(Cl)c3)no2)CN1c1ccc2c(c1)OCCO2 (stereo unspecified)	none (no result: NS1 function inh, Shiga inhibitor, AmpC no deterg, CHX counter)
COc1cc(/C=N/Nc2ccc(S(N)(=O)=O)cc2[N+](=O)[O-])cc(OC)c1O	none
COCC1CCCN(C(=O)c2ccc3nc(Cc4cccc(Cl)c4)oc3c2)C1 (stereo unspecified)	Shiga inhibitor 89, CHX counter 42
O=C(Cn1ncc(N2CCOCC2)c(Br)c1=O)c1ccc(Cl)cc1	Shiga inhibitor 80, CHX counter 35
COc1cccc(N2CCN(S(=O)(=O)c3ccc(-c4ccno4)cc3OC)CC2)c1	none (no result: NS1 function inh, Shiga inhibitor, AmpC no deterg, CHX counter)
O=C(Nc1ccc(Cl)cc1)Nc1ccon1	Shiga inhibitor 29, CHX counter 15
Cc1ccc(Nc2ncnc3c2cnn3C)cc1	Shiga inhibitor 61, CHX counter 27
O=S(=O)(N1CCCCC1)N1CCN(c2ccc(F)cc2)CC1	none
Cc1cc(C)c(C(=O)NCCCN2CCOCC2)c(C)c1	AmpC inh detg inconclusive
COCCCNC(=O)C1CCCN(c2ncnc3onc(C)c23)C1 (stereo unspecified)	none (no result: NS1 function inh, Shiga inhibitor, AmpC no deterg, CHX counter)
COc1cccc(OCc2ccc(Cl)cc2)c1C#N	Shiga inhibitor 80.5, CHX counter 44.3
CCCN1CCN(CC2=C(C(=O)OCC)C(c3ccc(Cl)cc3)NC(=O)N2)CC1 (stereo unspecified)	none (no result: NS1 function inh, Shiga inhibitor, AmpC no deterg, CHX counter)
COc1ccccc1-c1nnc(SCC(=O)N2CCOCC2)o1	NS1 function inh inconclusive
CCOC(=O)/C(C#N)=C/Nc1ccccc1OC(F)(F)F	none
COc1ccc(-c2ccc(CCC(=O)O)o2)cc1	Shiga inhibitor 41.0, CHX counter 25.5
CCOc1ccc(S(=O)(=O)NC2=NCCCCC2)cc1	AmpC inh detg inconclusive (no result: NS1 function inh, Shiga inhibitor, CHX counter)

From PubChem BioAssay
